According to the antibiotic and cytotoxicity screens of Wong et al. (2023):
Hit rate of the full screen: of about 39,000 compounds, about 3,300 (8.5%) were called active. Only a selection was taken, and actives are over-represented in it overall.

tested on: HepG2; test: cytotoxicity call (relative viability < 0.9); settings: 10 µM

| Structure (SMILES) | cytotoxicity call |
| --- | --- |
| Cc1ccc(S(=O)(=O)Nc2ccc3c(c2)C(=O)N([C@@H](C)CO)C[C@@H](C)[C@@H](CN(C)C(=O)Nc2ccc4c(c2)OCO4)OCCCC[C@H](C)O3)cc1 | inactive |
| COc1ccc(S(=O)(=O)Nc2ccc3c(c2)C(=O)N([C@@H](C)CO)C[C@@H](C)[C@@H](CN(C)Cc2ccc(C(F)(F)F)cc2)OCCCC[C@@H](C)O3)cc1 | active |
| COc1ccc2c3c(n(c2c1)C)[C@@H](CO)N(CC1CCOCC1)C[C@]13CN(C1)C(=O)Cc1cccnc1 | inactive |
| O=C(O[C@@H]1Cc2c(O)cc(O)cc2O[C@@H]1c1cc(O)c(O)c2c(=O)c(O)cc([C@H]3Oc4cc(O)cc(O)c4C[C@H]3O)c-2c1)c1cc(O)c(O)c(O)c1 | active |
| C[C@@H]1CN([C@H](C)CO)C(=O)Cc2cc(NC(=O)c3ccncc3)ccc2O[C@@H]1CN(C)C(=O)Nc1ccc2c(c1)OCO2 | inactive |
| C[C@@H]1CC=CC[C@H](c2ccc3c(c2)OCO3)NC(=O)[C@@H](Cc2ccccc2)N(C)C(=O)c2ccccc2O1 | active |
| C[C@H]1CN([C@@H](C)CO)C(=O)c2cccc(NC(=O)Nc3ccc(C(F)(F)F)cc3)c2O[C@H]1CN(C)S(=O)(=O)c1ccc(Cl)cc1 | active |
| C[C@@H]1CCCCO[C@H](CN(C)Cc2ccc(C(F)(F)F)cc2)[C@@H](C)CN([C@H](C)CO)C(=O)c2cc(NS(=O)(=O)c3cccs3)ccc2O1 | inactive |
| C[C@@H]1CN([C@H](C)CO)C(=O)c2cc(NS(=O)(=O)c3ccc(F)cc3)ccc2O[C@@H](C)CCCCO[C@H]1CN(C)Cc1ccc(C(F)(F)F)cc1 | inactive |
| C[C@H](CO)N1C[C@H](C)[C@@H](CN(C)CC2CC2)OCCCC[C@H](C)Oc2ccc(NC(=O)Nc3ccc(C(F)(F)F)cc3)cc2C1=O | inactive |
| C[C@H](CO)N1C[C@H](C)[C@@H](CN(C)C(=O)C2CCOCC2)Oc2ncc(C#Cc3cccc(F)c3)cc2C1=O | inactive |
| CN1CCC(=C2c3ccccc3C=Cc3ccccc32)CC1.Cl | active |
| Nc1ccn[nH]1 | inactive |
| C[C@@H]1CN([C@@H](C)CO)C(=O)c2cc(NC(=O)Nc3cccc4ccccc34)ccc2O[C@@H]1CN(C)Cc1ccc(C(F)(F)F)cc1 | active |
| COc1ccc(S(=O)(=O)Nc2ccc3c(c2)C(=O)N([C@@H](C)CO)C[C@H](C)[C@@H](CN(C)Cc2ccc4c(c2)OCO4)OCCCC[C@H](C)O3)cc1 | inactive |
| CSc1ccc2c(c1)N(CCC1CCCCN1C)c1ccccc1S2.Cl (stereo unspecified) | active |
| C[C@@H]1CN([C@H](C)CO)C(=O)c2cc(NC(=O)Cc3cn(C)c4ccccc34)ccc2O[C@H]1CN(C)Cc1ccc(-c2ccccc2)cc1 | inactive |
| C[C@@H]1CCCCO[C@@H](CN(C)Cc2ccc(Cl)c(Cl)c2)[C@H](C)CN([C@H](C)CO)C(=O)c2cc(N(C)C)ccc2O1 | active |
| O=C1CO[C@H]2CN(S(=O)(=O)c3ccccc3)C[C@@H]2N1 | inactive |
| N=c1c(C(=O)NC[C@H]2CCCO2)cc2c(=O)n3ccccc3nc2n1CCCN1CCOCC1 | inactive |
| COCCOC(=O)N1C(=O)[C@@]2(c3cc(C#Cc4ccc(OC)cc4)ccc31)[C@H](C(=O)N1CCCCCCC1)[C@H]1C(=O)O[C@H](c3ccccc3)[C@H](c3ccccc3)N1[C@@H]2c1ccc(OCCO)cc1 | inactive |
| CS(=O)(=O)N1C[C@H](NC(=O)c2cnccn2)[C@H]2OCCC[C@H]21 | inactive |
| C[C@@H]1CCCCO[C@@H](CN(C)CC2CCCCC2)[C@H](C)CN([C@@H](C)CO)C(=O)c2cc(NC(=O)NC3CCCCC3)ccc2O1 | inactive |
| COc1ccc([C@H]2CNCCN2)cc1 | inactive |

| Structure (SMILES) | cytotoxicity call |
| --- | --- |
| CC(C)NC(=O)N(C)C[C@@H]1Oc2ccc(NS(=O)(=O)c3ccccc3)cc2C(=O)N([C@@H](C)CO)C[C@H]1C | inactive |
| C[C@@H]1CCCCO[C@@H](CN(C)C(=O)c2ccccc2)[C@H](C)CN([C@H](C)CO)C(=O)c2cc(NC(=O)Nc3ccc(F)cc3)ccc2O1 | inactive |
| O=C(O)CC(CC(=O)O)C(=O)O | inactive |
| Cc1ccc(S(=O)(=O)N(C)C[C@@H]2Oc3c(NS(=O)(=O)c4cccs4)cccc3C(=O)N([C@@H](C)CO)C[C@H]2C)cc1 | inactive |
| COc1cc(OC)nc([C@@H](NC(=O)C2CCN(CCN3C(=O)c4ccccc4C3=O)CC2)c2ccc(F)cc2)n1 | inactive |
| C[C@H]1CN([C@@H](C)CO)C(=O)c2cc(C#CC3CCCCC3)cnc2O[C@H]1CN(C)C(=O)Cc1ccccn1 | inactive |
| C[C@@H]1CN([C@H](C)CO)C(=O)c2cccc(NS(=O)(=O)c3cn(C)cn3)c2O[C@H]1CN(C)CC1CC1 | inactive |
| Cc1cc(O)cc(C)c1Cl [listing 2 of 2 here] | inactive |
| C[C@@H]1CN([C@@H](C)CO)C(=O)c2cc(C3=CCCC3)cnc2O[C@H]1CN(C)S(=O)(=O)c1cn(C)cn1 | inactive |
| COc1ccccc1OCC(O)COC(N)=O (stereo unspecified) | active |
| O=C1O[C@H](c2ccccc2)[C@H](c2ccccc2)N2[C@H]1[C@@H](C(=O)O)[C@]1(C(=O)Nc3ccc(C#CC4=CCCCC4)cc31)[C@H]2c1ccc(O)cc1 | inactive |
| C[C@H](CO)N1C[C@H](C)[C@H](CN(C)C(=O)NC2CCCCC2)Oc2ccc(NC(=O)Nc3cccc4ccccc34)cc2C1=O | inactive |
| C[C@@H]1CN([C@H](C)CO)C(=O)c2cc(NC(=O)c3ccncc3)ccc2O[C@@H](C)CCCCO[C@H]1CN(C)S(=O)(=O)c1ccc(Cl)cc1 | active |
| Cc1noc(C)c1NC(=O)N(C)C[C@H]1Oc2ccc(NC(=O)Cn3cnnn3)cc2C(=O)N([C@@H](C)CO)C[C@@H]1C | inactive |
| Nc1cc([N+](=O)[O-])ccc1C(=O)O | inactive |
| C#CCN(O[C@@H](/C=C/[C@@H](O)Cc1ccccc1)C1CC1)[C@@H](Cc1ccc(-n2cc(COc3ccccc3/C=C(C)/C=C/C(=O)NO)nn2)cc1)C(=O)OC | inactive |
| Cc1noc(C)c1S(=O)(=O)Nc1ccc2c(c1)CC(=O)N([C@H](C)CO)C[C@@H](C)[C@H](CN(C)S(=O)(=O)c1ccccc1)O2 | inactive |
| CC(C)CC#Cc1ccc2c(c1)O[C@@H](CN(C)S(=O)(=O)c1cccc(F)c1)[C@H](C)CN([C@H](C)CO)S2(=O)=O | inactive |
| C[C@@H]1CN([C@@H](C)CO)C(=O)c2cccc(NC(=O)CCCCCC(=O)Nc3ccccc3N)c2O[C@@H]1CN(C)CC1CCCCC1 | active |
| COc1ccccc1NC(=O)N(C)C[C@@H]1Oc2ncc(C#CC(C)C)cc2C(=O)N([C@H](C)CO)C[C@H]1C | inactive |
| CCS(=O)(=O)N1C[C@]2(CN(C2)C(=O)CN2CCOCC2)c2c(n(c3cc(ccc23)OC)C)[C@H]1CO | inactive |
| C[C@H]1CCCCO[C@H](CN(C)Cc2ccc(C(F)(F)F)cc2)[C@@H](C)CN([C@@H](C)CO)C(=O)c2cc(NC(=O)NC3CCCCC3)ccc2O1 | active |
| CC(C)NC(=O)c1cccc2cccc(Sc3ccccc3)c12 | inactive |
| C[C@@H]1CCCCO[C@H](CN(C)C(=O)Nc2cccc3ccccc23)[C@H](C)CN([C@@H](C)CO)C(=O)c2cc(NC(=O)c3ccncc3)ccc2O1 | inactive |

| Structure (SMILES) | cytotoxicity call |
| --- | --- |
| CCS(=O)(=O)Nc1ccc2c(c1)C(=O)N(C)[C@@H]1CC[C@@H](CC(=O)NCc3ccc(OC)cc3)O[C@H]1CO2 | inactive |
| COc1ccc2c3c([nH]c2c1)[C@H](CO)N(C[C@]13CCN(CC1)C(=O)Nc1ccccc1)C(=O)Nc1ccc(cc1)F | active |
| C[C@@H]1CCCCO[C@@H](CN(C)C(=O)Nc2cccc3ccccc23)[C@H](C)CN([C@@H](C)CO)C(=O)c2cc(NC(=O)C3CCCCC3)ccc2O1 | inactive |
| CN1CCN(C(=O)C[C@H]2CC[C@@H]3[C@H](COC[C@H](O)CN3S(=O)(=O)c3cccc(Cl)c3)O2)CC1 | inactive |
| O=C(O)[C@]1(O)C[C@H](O)[C@@H](O)[C@@H](O)C1 | inactive |
| COc1ccc(S(=O)(=O)Nc2ccc3c(c2)C(=O)N([C@H](C)CO)C[C@@H](C)[C@H](CN(C)C(=O)Nc2ccc(F)cc2)OCCCC[C@H](C)O3)cc1 | inactive |
| C[C@H](CO)N1C[C@H](C)[C@H](CN(C)Cc2ccc3c(c2)OCO3)Oc2ccc(NC(=O)C3CC3)cc2C1=O | inactive |
| COc1ccc(CN(C)C[C@@H]2OCCCC[C@@H](C)Oc3ccc(NC(=O)Nc4ccc(C(F)(F)F)cc4)cc3C(=O)N([C@H](C)CO)C[C@H]2C)cc1 | active |
| COc1cc2nc(N3CCCN(Cc4ccccc4)CC3)nc(Nc3ccc(F)c(Cl)c3)c2cc1OC | active |
| C[C@@H]1CCCCO[C@@H](CN(C)Cc2ccc(Cl)c(Cl)c2)[C@H](C)CN([C@H](C)CO)C(=O)c2cc(NC(=O)Nc3cccc4ccccc34)ccc2O1 | inactive |
| CCCN(C)C[C@H]1OCCCC[C@H](C)Oc2ccc(NS(=O)(=O)c3ccc(Cl)cc3)cc2C(=O)N([C@@H](C)CO)C[C@H]1C | inactive |
| COc1ccc2c3c([nH]c2c1)[C@H](CO)N(C[C@]13CCN(CC1)C(=O)CN(C)C)S(=O)(=O)C | inactive |
| C[C@H](CO)N1C[C@H](C)[C@@H](CN(C)C(=O)Nc2cccc3ccccc23)OCCCC[C@H](C)Oc2ccc(NC(=O)c3ccncc3)cc2C1=O | inactive |
| CC(C)=CCCC(C)=CCCC(C)=CCCC(C)=CCCC(C)=CCCC(C)=CCCC(C)=CCCC(C)=CCCC(C)=CCO | inactive |
| Cl.NCCCCC(N)C(=O)O (stereo unspecified) | inactive |
| CN(C)CCCNC(=O)C[C@H]1C=C[C@H](NS(=O)(=O)c2ccccc2)[C@H](CO)O1 | inactive |
| C[C@@H]1CN([C@H](C)CO)C(=O)c2cc(NC(=O)Nc3ccc4c(c3)OCO4)ccc2O[C@H]1CN(C)Cc1ccc(C(F)(F)F)cc1 | inactive |
| C[C@@H]1CN([C@@H](C)CO)C(=O)c2cccc(NS(=O)(=O)c3cccs3)c2O[C@@H]1CN(C)Cc1ccc(Oc2ccccc2)cc1 | inactive |
| CC1(C)OC(=O)C2(C(=O)O1)[C@@H](c1ccc(-c3cccc(Br)c3)cc1)CC(=O)C[C@H]2c1ccccc1 | inactive |
| CCCc1nc(C)c2c(=O)[nH]c(-c3cc(S(=O)(=O)N4CCN(CC)CC4)ccc3OCC)nn12.Cl | inactive |
| Cc1cc(O)cc(C)c1Cl [listing 1 of 2 here] | active |
| COc1ccc(NC(=O)Nc2ccc3c(c2)C(=O)N([C@H](C)CO)C[C@H](C)[C@H](CN(C)Cc2ccc4c(c2)OCO4)OCCCC[C@@H](C)O3)cc1 | inactive |
| CC(C)NCC(O)COc1ccc(COCCOC(C)C)cc1.O=C(O)C=CC(=O)O (stereo unspecified) | inactive |
